# In PubChem BioAssay (NCATS):
# Values joined by “and” are separate entries in the source; they are usually repeats but may differ in a detail not shown here. Identical values can stand only once. Unmarked numbers belong to inactive results. Inconclusive results are not listed. Active and inactive are the calls of the source. Unless noted, calls come from the whole dose curve; as a rule, active = well fitted curve in the direction sought with a large enough effect; inconclusive = small, poorly fitted or top-dose-only effect, or another doubt; inactive = no such curve, though single readings can be large; an effect the other way counts as inactive or inconclusive.
# Legend:
# [1] = biological target: Cytochrome P450 3A4 (Homo sapiens) (UniProt P08684); assay: qHTS Assay for Inhibitors and Substrates of Cytochrome P450 3A4 (AID 884); note: nearly all actives have a fitted effect of over 50% in size; note: potency is the fitted concentration of half-maximal effect; for activity change, negative = inhibition: series mostly up to about 57 µM; % is set by controls: 0 for no effect and ±100 for the full control effect
# Outline: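 Luminescent readout of luciferin produced by CYP3A4 (20 nM) dealkylation of Luciferin-PPXE, 25 uM (its KM). NADPH-driven reaction ran 60 min at RT after 10 min compound preincubation; data scaled to 57 uM ketoconazole as 100% inhibition.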
# [2] = biological target: Cytochrome P450 3A4 (Homo sapiens) (UniProt P08684); assay: qHTS Assay for Activators of Cytochrome P450 3A4 (AID 885); note: nearly all actives have a fitted effect of over 65% in size
# Outline: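 Human CYP3A4 dealkylates Luciferin-PPXE to luciferin, which luciferase detection converts to light. Substrate was at its KM (25uM), buffer 200mM KPO4, reaction 60 min at RT.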
# [3] = biological target: Cytochrome P450 2C19 (Homo sapiens) (UniProt P33261); assay: qHTS Assay for Inhibitors and Substrates of Cytochrome P450 2C19 (AID 899); note: nearly all actives have a fitted effect of over 60% in size; note: potency is the fitted concentration of half-maximal effect
# Outline: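 Reactions contain 5nM enzyme, 10uM Luciferin-H EGE (KM) and 50mM KPO4; compound preincubates 10 min at 37C, NADPH regeneration starts turnover for 60 min. Luminescence after detection reagent gives activity.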
# [4] = Confirmation and Secondary Assay for Modulators of Hemoglobin Beta Chain Splicing at IVS2 654 locus (AID 910);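 note: HeLa cells stably carrying EGFP split by mutant beta-globin IVS2-654 intron; per-well total GFP intensity by laser scanning cytometry after 2-day treatment; % of control where 0% means no effect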
# Outline: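 Readout: per-well total peak green fluorescence (488 nm ex, 500–520 nm em) from objects 5–250 µm, reflecting correct splicing of an EGFP-654 reporter. Compounds were applied for 2 days at 37 °C to overnight-plated HeLa EGFP-654 cells; controls were DMSO and 500 nM IVS2-654 PNA.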
# [5] = Confirmation and Secondary Assay for Modulators of Hemoglobin Beta Chain Splicing at IVS2 705 locus (AID 930);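 note: HeLa cells stably expressing the EGFP-705 splicing reporter; GFP fluorescence per well restored by corrected splicing of the IVS2-705 intron in EGFP; series mostly up to about 46 µM; % of control where 0% means no effect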
# Outline: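 Stable HeLa line with EGFP disrupted by mutant beta-globin intron 2 (705). Overnight attachment, then 2 days of compound at 37C, 5% CO2. Signal: peak GFP intensity summed over objects 5-250 µm.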
# [6] = biological target: Cytochrome P450 2D6 (Homo sapiens) (UniProt P10635); assay: qHTS Assay for Inhibitors and Substrates of Cytochrome P450 2D6 (AID 891); note: nearly all actives have a fitted effect of over 60% in size; note: potency is the fitted concentration of half-maximal effect;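 for activity change, negative = inhibition: luciferin methyl ether substrate demethylated by CYP2D6 with NADPH regeneration; % is set by controls: 0 for no effect and ±100 for the full control effect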
# Outline: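 Luminescent read-out of luciferin formed by 5 nM human CYP2D6 demethylating 30 uM Luciferin-ME EGE (Km level) over 60 min at room temperature after NADPH regeneration addition. Data normalized to full inhibition by 1.43 uM quinidine.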
# [7] = qHTS Assay for Identification of Small Molecule Agonists for Hypoxia Response Element Signaling Pathway (AID 914; active = well fitted activation curve with a large enough effect in the signal ratio, with a control signal flat, not every such curve was filed as active; the % refers to the signal ratio; note: % of control where 0% means no effect); conditions: ME-180 (cervical carcinoma) HRE-bla reporter, beta-lactamase ratio, CoCl2, 17 h; active compounds read high
# Outline: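 Reporter activity (beta-lactamase, CCF4 460nm/530nm ratio) in HRE-bla ME-180 cells is recorded after 17 h compound exposure with EC50 CoCl2 at 37 degrees Celsius. AC50 values come from titration data.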
# Sequence of Cytochrome P450 2C19 (Homo sapiens) (P33261 whole entry, looked up): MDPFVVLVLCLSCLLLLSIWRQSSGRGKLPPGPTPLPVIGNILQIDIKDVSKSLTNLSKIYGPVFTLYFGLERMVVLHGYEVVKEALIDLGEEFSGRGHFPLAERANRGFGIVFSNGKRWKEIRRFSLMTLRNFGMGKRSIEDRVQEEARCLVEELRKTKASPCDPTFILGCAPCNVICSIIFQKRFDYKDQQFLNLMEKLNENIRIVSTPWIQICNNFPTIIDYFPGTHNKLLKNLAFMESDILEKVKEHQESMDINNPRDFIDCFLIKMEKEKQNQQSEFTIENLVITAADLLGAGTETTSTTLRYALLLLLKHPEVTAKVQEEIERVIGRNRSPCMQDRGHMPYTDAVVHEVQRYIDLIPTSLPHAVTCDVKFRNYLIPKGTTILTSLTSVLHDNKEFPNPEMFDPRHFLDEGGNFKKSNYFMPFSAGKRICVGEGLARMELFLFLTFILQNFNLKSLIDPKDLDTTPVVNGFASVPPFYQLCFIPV
# Sequence of Cytochrome P450 3A4 (Homo sapiens) (P08684 whole entry, looked up): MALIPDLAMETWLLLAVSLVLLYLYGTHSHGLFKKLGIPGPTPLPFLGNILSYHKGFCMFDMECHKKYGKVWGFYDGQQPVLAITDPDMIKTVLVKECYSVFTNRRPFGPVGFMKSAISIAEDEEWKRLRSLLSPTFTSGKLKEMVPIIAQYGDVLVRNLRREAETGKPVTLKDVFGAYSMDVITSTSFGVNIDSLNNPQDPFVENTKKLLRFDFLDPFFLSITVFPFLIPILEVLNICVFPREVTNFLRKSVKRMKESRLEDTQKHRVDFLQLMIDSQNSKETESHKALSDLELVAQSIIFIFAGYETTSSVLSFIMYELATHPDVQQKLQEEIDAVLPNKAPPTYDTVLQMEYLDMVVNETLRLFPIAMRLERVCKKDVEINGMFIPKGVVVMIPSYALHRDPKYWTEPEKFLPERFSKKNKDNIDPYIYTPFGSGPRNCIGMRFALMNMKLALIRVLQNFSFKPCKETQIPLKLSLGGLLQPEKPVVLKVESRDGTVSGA
# Sequence of Cytochrome P450 2D6 (Homo sapiens) (P10635 whole entry, looked up): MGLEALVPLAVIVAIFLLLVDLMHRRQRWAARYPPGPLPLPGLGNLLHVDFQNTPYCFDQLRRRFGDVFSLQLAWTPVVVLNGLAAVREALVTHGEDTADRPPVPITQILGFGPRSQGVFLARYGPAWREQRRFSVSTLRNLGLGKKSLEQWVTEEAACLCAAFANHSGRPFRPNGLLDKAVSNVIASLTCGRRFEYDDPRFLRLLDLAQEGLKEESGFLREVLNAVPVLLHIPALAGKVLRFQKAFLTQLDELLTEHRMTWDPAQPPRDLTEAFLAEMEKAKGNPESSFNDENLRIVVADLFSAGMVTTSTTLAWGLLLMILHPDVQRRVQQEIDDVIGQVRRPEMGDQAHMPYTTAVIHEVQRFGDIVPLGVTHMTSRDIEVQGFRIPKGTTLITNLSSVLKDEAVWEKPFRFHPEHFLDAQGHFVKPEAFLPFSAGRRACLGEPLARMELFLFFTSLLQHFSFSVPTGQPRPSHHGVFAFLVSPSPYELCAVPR
smiles,measurement,setting,value
COC(=O)C[C@@H]1O[C@H]1[C@H](C)[C@@H](OC)C(C)C,Potency,[1],3.98 µM (active)
same,"activity change, positive = activation",[2],-66.6% [at 11.4 µM]
same,Potency,[3],3.98 µM (active)
CC(=O)c1c(O)cc(O)cc1O,Potency,[1],3.16 µM (active)
same,Potency,[2],inactive
same,outcome,[4],inactive
same,outcome,[5],inactive
COc1ccc(/C=C/N(CCc2ccc(OC)c(OC)c2)C(=O)C(F)(F)F)cc1,Potency,[1],2 µM (active)
same,"activity change, positive = activation",[2],-97.3% [at 11.4 µM]
same,Potency,[3],0.0794 µM (active)
COc1ccc(O[C@H]2C=C[C@@H](c3ccccc3)O[C@H]2CO/N=C\C[C@@H]2C=C[C@H](OC(C)=O)[C@H](COC(C)=O)O2)cc1,Potency,[1],3.98 µM (active)
same,"activity change, positive = activation",[2],-90.6% [at 11.4 µM]
same,Potency,[3],0.794 µM (active)
COCOc1ccc(Br)cc1C(=O)[C@H]1O[C@H]1c1cccc(OC)c1,Potency,[1],3.98 µM (active)
same,"activity change, positive = activation",[2],-113% [at 11.4 µM]
same,Potency,[3],0.0631 µM (active)
COc1cccc(-c2cc(=O)c3ccc(OC)cc3o2)c1,Potency,[1],7.94 µM (active)
same,Potency,[2],inactive
same,outcome,[4],inactive
same,outcome,[5],inactive
COc1ccc(O[C@H]2C=C[C@@H](c3ccccc3)O[C@@H]2CO/N=C(\C)CCN2CCCCc3nc(C)c(C)cc32)cc1,Potency,[1],3.98 µM (active)
same,"activity change, positive = activation",[2],-86.9% [at 11.4 µM]
same,Potency,[3],2.51 µM (active)
CCOC(=O)OCC1OC(c2ccccc2)C=CC1Oc1ccc(F)cc1C (centres undefined),"activity change, negative = inhibition",[1],-28.9% [at 11.4 µM]
same,Potency,[6],inactive
COc1ccc(O[C@H]2C=C[C@@H](c3ccccc3)O[C@H]2COC(=O)CC/C(C)=N\O[C@@H](C)CN2CCCCc3nc(C)c(C)cc32)cc1,Potency,[1],3.98 µM (active)
same,"activity change, positive = activation",[2],-114% [at 11.4 µM]
same,Potency,[3],5.01 µM (active)
CO[C@@H]1COC(=O)C/C=C\[C@@H](C)[C@H](OC)COC(=O)[C@H](COCc2ccccc2)NC(=O)C/C=C\[C@H]1C,"activity change, positive = activation",[2],-41.7% [at 11.4 µM]
CSCCC(NC=O)C(=O)NC(CC(C)C)C(=O)NC(Cc1ccccc1)C(=O)O (centres undefined),Potency,[1],inactive
same,outcome,[4],inactive
CCc1cc2c(nc1CC)CCN(CC/C(C)=N/O[C@@H](C)c1cn([C@H](CO)Cc3ccccc3)nn1)C2,Potency,[1],3.16 µM (active) and 3.98 µM (active)
same,activation,[7],-4.74%
C#CCCCO/N=C1/C[C@@H](O)[C@@H](O)[C@@H]2[C@@H]3C(=O)N(C[C@@H]4CCCO4)C(=O)[C@H]3CC[C@H]12,"activity change, positive = activation",[2],-43.2% [at 11.4 µM]
CO[C@@H]1COC(=O)[C@@H](CCSC)NC(=O)C/C=C\[C@@H](C)COC(=O)CCC[C@H]1C,"activity change, positive = activation",[2],-30.5% [at 11.4 µM]
CC(C)=CCc1c(O)cc2occ(-c3ccc4c(c3)OCO4)c(=O)c2c1O,Potency,[1],3.98 µM (active)
same,outcome,[4],inactive
same,outcome,[5],inactive
CCOC(=O)OCC1OC(C#Cc2ccc(C(C)(C)C)cc2)C=CC1OC(=O)OCC (centres undefined),"activity change, negative = inhibition",[1],-12.4% [at 11.4 µM]
same,Potency,[6],inactive
same,Potency,[3],inactive
C=CCC1C=CC(Oc2ccc(OC)cc2)C(COC(=O)c2ccc(Br)cc2)O1 (centres undefined),Potency,[1],3.16 µM (active)
same,Potency,[3],3.16 µM (active)
O=C(N/N=C1/C[C@@H](O)[C@@H](O)[C@@H]2[C@H]3C(=O)N(c4ccc(F)cc4F)C(=O)[C@@H]3CC[C@@H]12)OCc1ccccc1,"activity change, positive = activation",[2],-45.4% [at 11.4 µM]
COC(=O)C/C=C\[C@@H](C)[C@@H](/C=N\O[C@@H]1O[C@H](COC(C)=O)[C@H](OC(C)=O)[C@H](OC(C)=O)[C@H]1OC(C)=O)OC,"activity change, positive = activation",[2],-32.3% [at 11.4 µM]
Cc1ccccc1OC1C=CC(C#Cc2ccc(Br)cc2)OC1CO (centres undefined),"activity change, negative = inhibition",[1],-26.7% [at 11.4 µM]
same,Potency,[6],inactive
same,Potency,[3],inactive
COc1ccc(/C=C/C(=O)c2ccccc2O)cc1,"activity change, negative = inhibition",[1],-17.2% [at 11.4 µM]
same,Potency,[6],3.16 µM (active)
same,Potency,[3],1.26 µM (active)
CNC(=O)Oc1ccc2c(c1)[C@@]1(C)CCN(C)C1N2C (some centres undefined),Potency,[1],inactive
same,outcome,[4],inactive
COC(=O)NC(/C(C(=O)OC)=C(\C)NCc1ccccc1)c1ccc(Cl)cc1 (centres undefined),"activity change, negative = inhibition",[1],-24.6% [at 11.4 µM]
same,Potency,[3],5.01 µM (active)
CC(C)[C@@H](OCc1ccccc1)[C@H](C)/C=N\O[C@@H](C)c1cn([C@H](CO)Cc2ccccc2)nn1,"activity change, positive = activation",[2],-36% [at 11.4 µM] and -44.1% [at 11.4 µM]
CC(=O)c1ccc(OC2C=CC(c3ccc(Cl)cc3)OC2CO)cc1 (centres undefined),"activity change, negative = inhibition",[1],-21.5% [at 11.4 µM]
same,Potency,[6],inactive
same,Potency,[3],5.01 µM (active)
